# From PubChem BioAssay
# A selection: hits, their analogues and other compounds. The true share with any hit is near 6.1%.
# S2 tox – reduces viability in counter-screen for ATXN expression inhibitors; 400,000 compounds, 0.49% hits; S2 cells (HEK-293 line with an ATXN2-luciferase reporter) viability, CellTiter-Fluor protease fluorescence, 24 h; AID 651635; Potency, µM (series often up to 56.7 µM), actives largely listed as cytotoxic; note: nearly all actives have a fitted effect of over 40% in size
# ATXN2 expr inh – inhibitors of ATXN2 expression | Potency, µM (titrated, usually from 57 µM), for inactives: at the top dose activity change, negative = inhibition, most hits filed as inhibitors | HEK-293 ATXN2-luciferase reporter, luminescence, 24 h | 360,000 compounds, 0.72% hits | AID 1745845; note: % is set by controls: 0 for no effect and ±100 for the full control effect; nearly all actives have a fitted effect of over 55% in size
#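 ATXN2-luciferase reporter cells (luciferase flanked by upstream and downstream ATXN2 gene portions) were treated 24 h at 37 °C with compounds at up to 57 uM. SteadyGlo luminescence gave expression; GF-AFC fluorescence gave viability.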
# RORg inh – blocks mouse ROR gamma transcriptional activity. Potency, µM (top dose mostly 53.6 µM), for the others: at the top dose activity change, negative = inhibition, most hits filed as inhibitors. Drosophila S2 Gal4-RORgamma UAS-luciferase reporter, 20 h. P51450. AID 2551. 310,000 compounds, 5.4% hits; note: % is set by controls: 0 for no effect and ±100 for the full control effect; nearly all actives have a fitted effect of over 60% in size
# Target sequence (P51450 whole entry, looked up, the tested form may be a part): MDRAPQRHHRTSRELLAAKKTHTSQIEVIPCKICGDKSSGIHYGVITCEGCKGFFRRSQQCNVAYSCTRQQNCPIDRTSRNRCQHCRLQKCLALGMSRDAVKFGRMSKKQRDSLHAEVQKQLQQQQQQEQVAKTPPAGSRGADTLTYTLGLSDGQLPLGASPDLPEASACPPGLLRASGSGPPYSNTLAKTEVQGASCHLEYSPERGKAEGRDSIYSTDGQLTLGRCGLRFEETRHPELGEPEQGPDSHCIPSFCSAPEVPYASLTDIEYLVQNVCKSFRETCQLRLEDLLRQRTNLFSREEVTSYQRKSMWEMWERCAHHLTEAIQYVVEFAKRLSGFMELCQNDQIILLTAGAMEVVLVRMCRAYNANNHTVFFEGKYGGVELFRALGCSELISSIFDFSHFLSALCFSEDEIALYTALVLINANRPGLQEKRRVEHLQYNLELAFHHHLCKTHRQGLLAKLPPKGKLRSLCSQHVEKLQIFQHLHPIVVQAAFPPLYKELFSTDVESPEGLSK
#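 Stable Schneider cell line, Gal4 DNA-binding domain fused to ROR gamma, UAS-luciferase. Cmpd 1 hr RT → CuSO4 700 uM final → 20 hr RT → luciferase reagent 10 min → luminescence.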
# Gal4-VP16 FLuc – counter-screen for ROR gamma inhibitors: Gal4-VP16 reporter. Drosophila S2 Gal4-VP16 UAS-luciferase, luminescence, 20 h. Potency, µM (doses to about 53.6 µM), for inactives: at the highest dose activity, negative = inhibition, actives largely listed as inhibitors. 310,000 compounds, 3.5% hits. AID 2546;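 note: Gal4-VP16 expression switched on by copper sulfate through the metallothionein promoter; % is set by controls: 0 for no effect and ±100 for the full control effect; nearly all actives have a fitted effect of over 50% in size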
# HepG2 tox-1 – kills HepG2 cells in TGF-b inhibitor counter-screen. HepG2 CAGA-GFP viability, ATP luminescence, 18 h. AID 588856. Potency, µM (doses to about 46.1 µM), inactives show at the highest dose activity change, negative = cytotoxicity, usual class: cytotoxic. 410,000 compounds, 0.76% hits
#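 CellTiter-Glo luminescence gave cytotoxicity after 18 hours at 37 degrees C. The cells were HepG2 CAGA-GFP in 1% FBS DMEM, stimulated with 500 pg/mL TGF-beta after compound addition. %Activity was normalised to no-cell wells (complete cell-killing) and DMSO (no toxicity), and curves were fitted and classified.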
# TGFb inhibitor – blocks TGF-b signaling | HepG2 CAGA-GFP TGF-b/SMAD3 reporter, GFP fluorescence, 18 h; TGF-beta stimulated, 500 pg/mL final | Potency, µM (highest dose often 46.1 µM), for the others: at the top dose activity, negative = inhibition, hits mostly inhibitors | 410,000 compounds, 1.2% hits; note: % is set by controls: 0 for no effect and ±100 for the full control effect; nearly all actives have a fitted effect of over 65% in size
#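 TGF-beta reporter screen: HEPG2 CAGA-GFP, 1% FBS, 500 pg/mL TGF-beta final, 18 h; per-cell GFP summed per well; curves fitted and categorized by class.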
# TGFb confirm – confirmation of TGF-b signaling inhibitors in HepG2 reporter cells | shares compounds with TGFb inhibitor | HepG2 CAGA-GFP TGF-b reporter, GFP fluorescence, 18 h; cells stimulated with TGF-beta, 500 pg/mL | Potency, µM (series often up to 46.1 µM), for the others: at the highest dose activity, negative = inhibition, most hits filed as inhibitors | 1,600 compounds, 63% hits | AID 720534; note: % is set by controls: 0 for no effect and ±100 for the full control effect; nearly all actives have a fitted effect of over 65% in size
# HepG2 tox-2 – toxic to HepG2 cells in TGF-b counterscreen; shares compounds with TGFb inhibitor; Potency, µM (top dose mostly 46.1 µM), without a hit: at the top dose activity, negative = cytotoxicity, hits mostly inhibitors; HepG2 CAGA-GFP viability, ATP luminescence, 18 h; cells stimulated with TGF-beta, 500 pg/mL; 1,600 compounds, 27% hits; note: % is set by controls: 0 for no effect and ±100 for the full control effect; nearly all actives have a fitted effect of over 70% in size
# TGFb CCL64 inh – TGF-b inhibition, CCL64 orthogonal assay. shares compounds with TGFb inhibitor. CCL64 CAGA-GFP reporter, TGF-b stimulated, GFP fluorescence, 18 h. Potency, µM (series often up to 46.1 µM), without a hit: top-dose activity, negative = inhibition, usual class: inhibitors. 1,600 compounds, 41% hits. AID 720536; note: nearly all actives have a fitted effect of over 65% in size
# COP TGFb inh – TGF-b inhibition validated with COP promoter | 1,600 compounds, 3% hits | HepG2 COP-GFP TGF-b reporter, GFP fluorescence, 18 h; cells stimulated by added recombinant TGF-beta | shares compounds with TGFb inhibitor | AID 720537 | Potency, µM (top dose mostly 46.1 µM), for the others: at the top dose activity, negative = inhibition, usual class: inhibitors; note: nearly all actives have a fitted effect of over 70% in size
# * = called active by the depositor; i = inactive; ? = inconclusive; . = no result given; [ ] = dose if it differs, or a comment. Calls come from the whole dose curve; as a rule, active = well fitted curve in the direction sought with a large enough effect; inconclusive = small, poorly fitted or top-dose-only effect, or another doubt; inactive = no such curve, though single readings can be large; an effect the other way counts as inactive or inconclusive. Potency is the fitted concentration of half-maximal effect.
SMILES,S2 tox,ATXN2 expr inh,RORg inh,Gal4-VP16 FLuc,HepG2 tox-1,TGFb inhibitor,TGFb confirm,HepG2 tox-2,TGFb CCL64 inh,COP TGFb inh
CCOC(=O)N1CCN(Cc2ccc(O)c3ncccc23)CC1,?,-25%,2.5µM*,5µM*,-48%,7.1µM*,?,?,5.8µM*,0%
COc1ccccc1-n1c(-c2ccc(NS(C)(=O)=O)cc2)n[nH]c1=S,i,4%,-34%,-4%,-2%,0%,.,.,.,.
COc1ccc(-c2nc(SCC(=O)NCCc3ccc(OC)c(OC)c3)n[nH]2)cc1,.,.,.,.,-1%,-8%,.,.,.,.
O=C(CCC(=O)N1CCN(S(=O)(=O)c2ccc3ccccc3c2)CC1)Nc1cc(Cl)cc(Cl)c1,i,.,19%,-11%,-22%,7.1µM*,?,-22%,-16%,-9%
COc1ccc(/C=C2/CCC(CN3CCOCC3)C2=O)cc1 (stereo not given),?,6.7µM*,.,.,11µM*,5µM*,4.6µM*,3.7µM*,4.6µM*,16µM*
O=C(Cn1nc(C(F)(F)F)c2c1CCC2)Nc1ccc(Cl)cc1,?,?,.,.,-47%,?,.,.,.,.
Cn1c(/C=C/c2ccc([N+](=O)[O-])o2)nc2ccccc2c1=O,6.3µM*,7.9µM*,6.3µM*,6.3µM*,-41%,2.2µM*,?,6.5µM*,5.2µM*,?
CCc1nc(N)nc(N)c1-c1ccc(N(C)Cc2ccccc2)c([N+](=O)[O-])c1,?,19µM*,.,.,-38%,0.71µM*,?,0.29µM*,29µM*,82%
O=C(Oc1ccc(Cl)c2cccnc12)c1cccnc1,.,0%,0.89µM*,1µM*,-63%,10µM*,-13%,0%,?,2%
O=C(Cn1ncc(Cl)c(Cl)c1=O)N1CCN(S(=O)(=O)c2ccc3ccccc3c2)CC1,.,?,13µM*,?,-54%,4µM*,2.6µM*,2.6µM*,5.2µM*,-22%
CC[C@]12c3[nH]c4ccc(Cl)cc4c3CCN1C(=O)[C@@H](CC(=O)NCc1cccc(C(F)(F)F)c1)C[C@@H]2C(=O)N1CCN(C(=O)c2ccco2)CC1,28µM*,?,.,.,6%,13µM*,16µM*,?,10µM*,64%
CCOC(=O)C1CCN(c2ncnc3c2nnn3C)CC1,.,.,.,.,-9%,39%,.,.,.,.
NC(Cc1ccc(F)cc1)c1csc(Nc2nccc(C(F)(F)F)n2)n1 (stereo not given),.,-20%,.,.,-112%,?,.,.,.,.
